Assay outcomes from PubChem.
Sampled rows, rich in hits. Any-hit rate of the full collection: about 2.8%.
PME-1 inh = blocks human protein phosphatase methylesterase 1; recombinant PME-1, FP-Rh probe fluorescence polarization; inhibition, % at 5.9 µM; actives 0.53% (n = 320,000);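 active = inhibition above the campaign mean of all compounds plus 3 SD, cut at about 26% in these data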;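 note: competitive labeling of PME-1 active site by serine hydrolase directed probe; inhibitors block probe labeling so polarization falls and inhibition rises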
Fam108B inh = Fam108B inhibition, counter-screen for RBBP9 inhibitors; AID 1947; inhibition, % at 9.51 µM; recombinant Fam108B, FP-Rh probe fluorescence polarization; actives 0.33% (n = 300,000);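 active = inhibition above the screen mean inhibition plus 3 SD, computed separately per campaign, cut at about 18% in these data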;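 note: inhibitors lower polarization as less probe binds the enzyme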
PAFAH1B3 FP inh = blocks human PAF acetylhydrolase 1B catalytic subunit 3; recombinant PAFAH1B3, FP-rhodamine probe, fluorescence polarization; inhibition, % at 3.39 µM; actives 0.28% (n = 340,000); Q15102;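 active = inhibition above the screen-wide average of all tested compounds plus 3 SD, cut at about 25% in these data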
pPAFAH FP inh = inhibitors of human plasma PAF acetylhydrolase (pPAFAH); Q13093; inhibition, % at 3.39 µM; recombinant pPAFAH, FP-rhodamine probe fluorescence polarization; actives 1.5% (n = 330,000); AID 463082;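 active = inhibition above the mean inhibition across the screen plus 3 SD, cut at about 25% in these data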;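 note: inhibitors block binding of the rhodamine activity-based probe so polarization drops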
PAFAH1B2 FP inh = inhibitors of human PAFAH1B2 | inhibition, % at 3.39 µM | P68402 | recombinant PAFAH1B2, FP-rhodamine activity probe, fluorescence polarization | actives 1.2% (n = 340,000) | AID 492953;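 active = inhibition above the mean of all tested compounds plus 3 SD, cut at about 24% in these data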
Target sequence (P68402 whole entry, looked up): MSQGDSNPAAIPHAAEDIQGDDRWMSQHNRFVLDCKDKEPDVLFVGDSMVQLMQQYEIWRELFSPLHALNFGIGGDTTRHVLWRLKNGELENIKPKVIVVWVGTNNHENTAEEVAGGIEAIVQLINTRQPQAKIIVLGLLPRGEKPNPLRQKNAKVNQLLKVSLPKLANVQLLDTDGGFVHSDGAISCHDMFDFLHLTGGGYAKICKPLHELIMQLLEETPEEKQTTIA
PAFAH2 inh = PAFAH2 (human) inhibition; recombinant PAFAH2, FP-rhodamine activity probe, fluorescence polarization; inhibition, % at 3.39 µM; actives 0.99% (n = 340,000);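 active = inhibition above the mean over all tested compounds plus 3 SD, cut at about 30% in these data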;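 note: inhibitors block probe labeling of enzyme so polarization drops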
Hits are given with their value; . = inactive; / = no result shown.

SMILES | PME-1 inh | Fam108B inh | PAFAH1B3 FP inh | pPAFAH FP inh | PAFAH1B2 FP inh | PAFAH2 inh
O=C(Cc1ccc(Cl)cc1)NNC(=S)NC(=O)c1cccs1 | . | . | . | . | . | .
S=c1[nH]nc(-c2ccc(Cl)cc2)n1Cc1ccccc1 | . | . | . | . | 37.1 | .
N#CC1(N2CCN(C(=O)c3ccccc3)CC2)CCCCC1 | . | . | . | . | . | .
COc1ccccc1NS(=O)(=O)c1cccc(C(=O)NCC(c2ccco2)N(C)C)c1 (stereo not drawn) | . | . | . | . | . | .
O=C(Nc1ccc(N2CCCC2)cc1)c1cc2ccccc2o1 | . | . | . | . | . | .
COc1ccc(C2CC(c3cccc(Br)c3)=NN2c2ccc(S(N)(=O)=O)cc2)cc1 (stereo not drawn) | / | / | . | 32 | . | .
O=C(O)C(c1ccccc1)N1C(=O)/C(=C\c2ccc(-c3ccccc3Cl)o2)SC1=S (stereo not drawn) | . | . | . | 63 | . | 45
COc1cccc(C(=O)Oc2ccc(/C=N/Nc3ccc(C(=O)O)cc3)cc2OC)c1 | 32 | . | . | 28 | . | .
O=C(CCC(=O)NNC(=O)COc1ccc(Br)cc1Br)NCc1ccccc1 | . | . | / | 27.1 | / | /
CC(=O)OCC1=C(C(=O)O)N2C(=O)C(NC(=O)c3ccc(COc4ccc(Cl)cc4)o3)C2SC1 (stereo not drawn) | . | . | . | 26 | 25 | .
Cc1c(Cl)cnc(NC(=O)COC(=O)C2CC3CCCC(C2)C3=O)c1Cl (stereo not drawn) | . | / | . | . | . | .
O=C1C(=O)N(CCCc2ccccc2)c2ccccc21 | . | . | . | 27 | . | .
CCc1ccc2[nH]c3nc(N/N=C/c4ccc(O)cc4O)nnc3c2c1 | . | . | 26 | 28 | . | .
O=C(c1ccccc1F)N1CCN(Cc2cccc(Cl)c2)CC1 | . | . | . | 29 | . | .
CC(=O)Nn1cnc2c(c1=O)C1(CCCC1)Cc1ccccc1-2 | . | . | . | . | 25 | .
COc1cc(/C=C2/C(=O)NN(c3ccc(F)cc3)C2=O)cc(Cl)c1O | . | . | . | . | . | .
O=C(O)c1ccc(N/N=C/c2c(F)cccc2Cl)cc1 | . | . | . | . | . | .
Cc1ccc(-c2ccc(/C=N/N3C(=O)C4C5C=CC(CC5)C4C3=O)o2)c([N+](=O)[O-])c1 (stereo not drawn) | . | . | . | 25 | . | .
O=C(CSc1ccccc1)NNC(=O)c1ccccc1O | . | . | . | . | . | .
Cc1ccc2nc(-c3sc4nc(C)cc(C)c4c3N)[nH]c2c1 | 30 | . | . | . | . | .
O=C(CSc1nnc(SCc2cccc3ccccc23)s1)N/N=C/c1c[nH]c2ccccc12 | 26 | 34 | . | . | 26 | .
CCc1ccc(C(=O)OCC(=O)NC2CCCC2)cc1 | . | . | . | 30.3 | . | 81.9
Cc1cccnc1Nc1nc(-c2ccc(O)c(O)c2)cs1 | 36 | . | . | . | . | .
CCOC(=O)c1cc(-c2ccccc2)sc1NC(=O)CSc1nnc(N)s1 | . | . | . | 25 | . | .
CCOc1ccc(NC(=O)Nc2ccc3c(c2)N(C)C(=O)CS3)cc1 | 33 | . | . | . | . | .
SMILES | PME-1 inh | Fam108B inh | PAFAH1B3 FP inh | pPAFAH FP inh | PAFAH1B2 FP inh | PAFAH2 inh
COc1ccc(-c2cc(C(=O)N3CCN(C(=O)c4ccccc4F)CC3)[nH]n2)cc1 | 30 | . | . | . | . | .
CN1CCC(C(=O)C(=O)O)C1=O (stereo not drawn) | / | / | . | / | . | .
O=C1/C(=C\c2ccco2)CCC/C1=C\c1ccco1 | . | . | . | . | . | .
COc1ccc(C(=O)N2CCc3ccc(NC(=O)c4ccccn4)cc3C2)cc1F | / | / | . | / | . | .
COc1ccc(S(=O)(=O)N2CCC(C(=O)Nc3cc(Cl)ccc3N3CCOCC3)CC2)cc1OC | . | . | . | . | . | .
S=C(NCCc1ccc(Cl)cc1)NC1CCCC1 | . | . | . | . | 27 | .
COc1ccc(CNC(=O)C2CCN(S(=O)(=O)c3cccc4nonc34)CC2)cc1 | . | . | . | . | . | .
